Bioassay records from PubChem BioAssay.
Pf Dd2 growth: blocks in vitro growth of P. falciparum Dd2; AID 1347417; P. falciparum Dd2 growth, SYBR Green, 72 h; 120,000 compounds, 4.3% hits; Potency, µM (titrated, usually from 28.9 µM), actives largely listed as inhibitors; active means well fitted inhibition curve with a large enough effect; further: nearly all actives have a fitted effect of over 65% in size
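Infected erythrocytes (Dd2, 0.3% parasitemia, 2.5% hematocrit final) are added to compound in RPMI-1640/Albumax II medium, grown 72 h at 37C in low oxygen, then lysed with saponin/Triton-X containing SYBR Green and read by fluorescence.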
Large screens that a line does not name were inactive. Shown is part of a subset that was picked to be rich in hits.

COCCN1C(=O)c2ccccc2C(C(=O)Nc2cc(Cl)ccc2OC)C12CCCC2 (stereo not given)	none
O=C(N1CCC2(CC1)CN(c1ccncn1)CC2CO)C1(c2ccccc2)CC1 (stereo not given)	none
Cc1ccc2oc(C(=O)Nc3ccc(S(=O)(=O)N4CCCC(C)C4)cc3)cc(=O)c2c1 (stereo not given)	none
CC(=O)N1CCC(N[C@H]2C[C@@H](Cc3cc(CN(C)Cc4ccccc4)on3)C2(C)C)CC1	none
Cn1cc(CN(C(=O)C2CCC(=O)N(Cc3cccc(F)c3)C2)C2CC2)cn1 (stereo not given)	none
Cc1ccc(C)c(N2CCN(C(=O)c3cn(CC(C)C)c(=O)c4c3c3ccccc3n4C)CC2)c1	Pf Dd2 growth 2.5µM
CN(Cc1ccccc1)C(=O)CSc1c2c(nc3ccc(Cl)cc13)CCCC2	none
O=C1NCc2ccccc2CC12CCN(Cc1cnc3ccccc3c1)C2 (stereo not given)	none
CC(C)OCCCN1C(=O)c2[nH]nc(-c3ccccc3O)c2C1c1ccccc1F (stereo not given)	Pf Dd2 growth 11µM
CC(=O)Nc1cccc(-c2cc3c(ccn3C)c(C(=O)NCCc3cnc[nH]3)n2)c1	Pf Dd2 growth 5µM
CN1CCC(NC(=O)c2ccc3c(c2)n(Cc2ccc(F)cc2)c(=O)c2ccnn23)CC1	Pf Dd2 growth 2.51µM
COc1ccccc1CCC(=O)N1CC(c2noc(-c3ccccc3)n2)C1	none
CN(CCC1CCOCC1)C(=O)c1ccc2oc(-c3cccc(F)c3)nc2c1	none
CCCCOc1ccc(-c2nonc2NC(=O)c2ccco2)cc1	none
O=C1c2[nH]nc(-c3ccccc3O)c2C(c2cccc(OCc3ccccc3)c2)N1CCO (stereo not given)	none
COCCN1C(=O)c2ccccc2C(C(=O)NCCCOC(C)C)C12CCCCC2 (stereo not given)	none
COc1ccc(N2CC(NC(=O)COc3cccc(C)c3)CC2=O)cc1OC (stereo not given)	none
CNC(=O)[C@@H]1CN(S(=O)(=O)c2ccc(C#N)cc2)C[C@H]1COC	none
Fc1ccc(-c2noc([C@@H]3Cc4nc[nH]c4CN3Cc3cccs3)n2)cc1Cl	Pf Dd2 growth 10µM
CN1CCC(NCc2nc3c(n2Cc2ccccc2)C(=O)N(CCOc2ccccc2)CCN3)CC1	none
O=C1NCc2ccccc2CC12CCN(Cc1ccccc1)CC2	none
CCCCn1cc(S(=O)(=O)c2ccc(OC)cc2)c(=O)c2cc(F)c(F)cc21	none
COc1ccc(C2Cn3nnc(-c4nc(-c5ccc(Cl)cc5)no4)c3CO2)cc1 (stereo not given)	none
c1cnc(N2CCOCC2)c(OC2CCNC2)n1 (stereo not given)	Pf Dd2 growth 1.4µM
CC1(c2cccnc2)N(Cc2ccccc2)C(=O)OC12CCN(C(=O)C1CCC1)CC2 (stereo not given)	none
COc1cccc(CNC(=O)CCC2CCN(S(=O)(=O)c3ccc(C)cc3)CC2)c1	none
COc1ccc2ccc(OCc3nc(C(=O)N4CC(N5CCCCC5)C4)co3)cc2c1	Pf Dd2 growth 8.91µM
COc1cc(CN2CCN(S(=O)(=O)c3ccccc3)CC2)cc(OC)c1O	none
CCC[C@H](N)C(=O)N1CCC2(CCC(=O)N(Cc3cnc(C)cn3)C2)CC1	none
CNC(=O)[C@@H]1CCCC[C@@H]1c1nc(-c2ccncc2)nn1CCO	none
CC(C)(C)C1CCC2(CC1)NC(=O)N(CC(=O)Nc1ccc3c(c1)OCCO3)C2=O (stereo not given)	Pf Dd2 growth 7.94µM
Cc1ccc(-c2nnc(Nc3ccc(Cl)c(Cl)c3)c3ccccc23)cc1S(=O)(=O)N(C)C	Pf Dd2 growth 10µM
CCCNS(=O)(=O)c1cc(-c2nn3c(C)nnc3c3ccccc23)ccc1C	none
CCOc1ccc(CCNC(=O)CCc2c(C)nc3c(c(C)nn3-c3ccccc3)c2C)cc1OCC	Pf Dd2 growth 7.9µM
COc1ccc(NC(=O)c2c(C)oc3ccn(Cc4cccc(F)c4)c(=O)c23)cc1F	none
Cc1ccc(S(=O)(=O)c2cn(Cc3ccccc3)c3cc(N4CCOCC4)c(F)cc3c2=O)cc1	Pf Dd2 growth 7.9µM
CCc1ccc(NC(=O)c2c(OC)cc(=O)n3c2CCCC3)cc1	none
CNC(=O)CCn1ncc2cc(OCc3ccccc3-c3ccccc3COC)ccc21	Pf Dd2 growth 3.98µM
COc1ccc(CCN2C(=O)c3[nH]nc(-c4ccccc4O)c3C2c2cccc(OC)c2)cc1 (stereo not given)	Pf Dd2 growth 10µM
CN(CC1CCOC1)C(=O)c1ccc(F)c(F)c1 (stereo not given)	none
Cn1cc(CN2CCNc3cc(Nc4cccnc4)ncc3C2)cn1	none
Cc1noc2c(Nc3ccc(C(N)=O)cc3)cc(-c3cccnc3)nc12	none
Cc1nc(N2CCC(NC(=O)c3ccccc3Cl)CC2)cc(C(F)(F)F)n1	none
CCOc1ccc(CNC(=O)c2cc(=O)[nH]c3ccc(S(=O)(=O)N4CCCC4)cc23)cc1	none
O=C(Cn1cccc1-c1nc(-c2ccc(F)cc2)no1)Nc1ccccc1F	none
O=C(CCc1ccccc1)NCCC1CCN(C(=O)Nc2ccccc2F)CC1	none
O=C(COc1ccc(Cl)cc1)N1CCC(Oc2ncccc2C(=O)N2CCCCC2)C1 (stereo not given)	none
CCc1cccc(C)c1NC(=O)C1CCCN1S(=O)(=O)c1cccc2nsnc12 (stereo not given)	Pf Dd2 growth 5µM
Cc1ccc(C(=O)N2CCc3nc(C)nc(-c4ccc(Cl)cc4)c3CC2)cc1	none
CS(=O)(=O)N1CCCN(Cc2ccccn2)CCNC(=O)CC1c1ccccc1 (stereo not given)	none
CCOc1ccc2c(c1)c(=O)c(S(=O)(=O)c1ccc(Cl)cc1)cn2Cc1ccccc1C	Pf Dd2 growth 13µM
O=C(C1CCCC1)N1CC2(CCN(C3COC3)C2)OCc2ccccc21 (stereo not given)	none
O=C(O)c1cccc(CC2CCN(C(=O)c3ccc(Cn4cnnn4)cc3)C2)c1 (stereo not given)	none
O=C(NCc1ccc(-c2ccccc2)cc1)[C@H]1CCC[C@H](O)C1	none
Cc1ccc(OC2(C(=O)NCc3cccc(N(C)C)c3)CCNCC2)cc1	none
c1ccc(-c2ccccc2Nc2cnc3ccc(-n4ccnc4)nn23)cc1	none
COc1cccc(-c2ccc3c(N)c(C(=O)Nc4ccc(C)c(F)c4)sc3n2)c1	none
Cc1nn(Cc2ccccc2)c(C)c1[C@@H]1C=C[C@@H](NS(C)(=O)=O)C1	none
CCS(=O)(=O)N1CCC(Cc2ccc(C(N)=O)cc2)CC1	none
O=S(=O)(c1ccc(F)c(F)c1)N1CCC(n2cnnc2C2CC2)CC1	none
COC1C(=O)N(CC2CC2)C12CCN(S(=O)(=O)c1cccc3cccnc13)CC2 (stereo not given)	none
COc1ccc(-n2c(SCCC(C)C)nc3sc4c(c3c2=O)CC(C(C)C)OC4)cc1 (stereo not given)	none
